Hits are enriched below; roughly 4.1% of the tested compounds scored in any of these assays.
LEDGF integ inh – blockers of LEDGF/p75-dependent integrase strand transfer – biochemical, TR-FRET, high throughput, primary screen; TR-FRET IN-LEDGF/p75 DNA integration, Eu/Cy5; inhibition, % at 3.7 µM; hit rate 0.64% among 370,000; AID 743269, 2014;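 active means inhibition above the screen-wide mean plus 3 SD, cut at about 13% in these data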;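 further: signal is the Cy5 over europium emission ratio at 671 and 618 nm; 0% = plate median of compound wells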
PRMT1 FP inh – PRMT1 methyltransferase inhibitors, primary screen, biochemical, fluorescence polarization | hit rate 1.3% among 370,000 | recombinant PRMT1, activity-based probe fluorescence polarization | inhibition, % at 2.79 µM | Protein arginine N-methyltransferase 1 (Homo sapiens), Q99873;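 active means inhibition above about 21% made by adding two undisclosed values, limit read from the data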
Target sequence (Q99873 whole entry, looked up): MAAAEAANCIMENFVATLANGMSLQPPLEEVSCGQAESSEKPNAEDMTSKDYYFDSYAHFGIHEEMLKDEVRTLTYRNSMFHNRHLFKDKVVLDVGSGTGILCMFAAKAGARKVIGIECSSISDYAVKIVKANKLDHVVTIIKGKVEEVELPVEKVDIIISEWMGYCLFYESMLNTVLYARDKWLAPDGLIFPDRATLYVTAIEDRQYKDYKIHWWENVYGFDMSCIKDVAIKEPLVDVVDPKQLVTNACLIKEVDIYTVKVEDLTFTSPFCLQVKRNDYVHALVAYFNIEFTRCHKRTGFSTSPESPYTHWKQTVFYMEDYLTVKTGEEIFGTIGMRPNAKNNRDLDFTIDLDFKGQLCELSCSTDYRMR
UHRF1 MBD2 ctr – UHRF1 methylated DNA binding inhibitors, primary screen, counter-screen for MBD2 inhibitor project, biochemical, TR-FRET, human UHRF1, single concentration | AID 687016, 2013 | hit rate 0.75% among 370,000 | E3 ubiquitin-protein ligase UHRF1 (Homo sapiens), Q96T88 | inhibition, % at 4.4 µM | UHRF1 binding to methylated oligo; in the data active means inhibition above about 21%;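 further: UHRF1 SRA domain binding a hemimethylated CpG hairpin DNA probe; 0% = median of test compound wells and 100% = reference inhibitor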
ABHD5-PLIN5 inh – ABHD5-PLIN5 interaction inhibitors, primary screen, cell lysate, split luciferase complementation, luminescence | AID 602281, 2012 | Perilipin-5 (Homo sapiens) + 1-acylglycerol-3-phosphate O-acyltransferase ABHD5 (Homo … | hit rate 0.78% among 360,000 | inhibition, % at 4 µM | Split G. princeps luciferase complementation, 4 h;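 active means inhibition above the mean inhibition across every tested compound plus 3 SD, cut at about 22% in these data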;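 further: 0% = DMSO only wells and the 100% control is not disclosed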
MBD2 inh – inhibitors of MBD2 binding to methylated DNA, primary screen, biochemical, TR-FRET, DNA-binding domain, human | MBD2 binding to methylated oligonucleotide | hit rate 0.31% among 370,000 | inhibition, % at 4.4 µM; in the data active means inhibition above about 13%
rCAG RNA binder – binders of r(CAG) RNA repeats, primary screen, biochemical, fluorescence. r(CAG) RNA repeat, TO-PRO-1 dye displacement fluorescence. inhibition, % at 3 µM. hit rate 1.3% among 370,000. AID 651821, 2012;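 active means inhibition above the plate cutoff, the mean of all test compounds on that plate plus 3 SD, cut at about 35% in these data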;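 further: 0% = DMSO alone and 100% = 100 µM mitoxantrone as full dye displacement; higher means more dye released from RNA so lower well fluorescence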
IN multimer up – HIV-1 IN multimer formation enhancers, counter-screen for LEDGF/p75 integration inhibitor project, biochemical, TR-FRET | shares compounds with LEDGF integ inh | TR-FRET HIV-1 integrase multimerization | activation, % at 7.7 µM | hit rate 17% among 2,000 | AID 1053131, 2014; in the data active means activation above about 8.9%
TRFRET interf – TR-FRET optical interference artefacts, confirmation, artefact control for LEDGF/p75-dependent integration inhibitor project, biochemical, HIV-1 IN multimerization | inhibition, % at 7.7 µM | shares compounds with LEDGF integ inh | TR-FRET optical interference counterscreen | AID 1053135, 2014 | 2,000 tested, under 10 active;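 active means inhibition above the mean over all tested compounds plus 3 SD, which no compound reached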;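 further: 0% = integrase with antibodies and DMSO and 100% = antibodies without integrase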
IN-LEDGF confirm – inhibitors of HIV-1 IN-LEDGF/p75 DNA integration, confirmation, biochemical, TR-FRET | shares compounds with LEDGF integ inh | TR-FRET LEDGF/p75-dependent HIV-1 integration | inhibition, % at 3.7 µM | hit rate 36% among 2,000 | AID 1053136, 2014; in the data active means inhibition above about 14%
Active calls of the source: *; nt = not tested or not shown.

SMILES	LEDGF integ inh	PRMT1 FP inh	UHRF1 MBD2 ctr	ABHD5-PLIN5 inh	MBD2 inh	rCAG RNA binder	IN multimer up	TRFRET interf	IN-LEDGF confirm
Oc1ccccc1CNc1cccc2cccnc12	31*	9	-8	-4	-19	4	5	-16	0
O=C(O)CCCC[C@@H]1SC[C@@H]2NC(=O)N[C@@H]21	93*	2	1	2	5	7	2	-8	96*
Clc1ccc(-c2ccc(C=Nc3ccc(N4CCOCC4)cc3)o2)cc1	18*	4	-1	-10	-1	7	2	-9	7
COc1cccc(-c2nnc(NC(=O)CCS(=O)(=O)c3ccc(F)cc3)o2)c1	15*	-3	-1	-1	-2	12	5	-28	-3
Cc1nc2sc(C(c3ccco3)N3CCC(C)CC3)c(O)n2n1 (centres undefined)	13*	22*	-2	5	2	8	-3	14	-3
O=C(Cc1nnc(NC(=O)c2ccccc2)s1)N/N=C\c1ccc(O)c(O)c1	16*	5	2	1	-2	18	35*	-123	50*
O=C(/C=C(\Nc1cc(Cl)c(F)c(Cl)c1)c1ccccc1)c1ccccc1	1	0	2	nt	-3	1	nt	nt	nt
O=C(CC1Sc2ncnn2C1=O)Nc1ccc(Cl)cc1 (centres undefined)	3	9	-1	nt	-1	3	nt	nt	nt
CCOC(=O)c1c2c(n(Cc3ccccc3)c1C)C(=O)C(=O)c1ccccc1-2	17*	0	2	-34	-9	7	3	-9	72*
COc1ccc(-c2csc(NC(=O)c3cccs3)c2C(=O)O)cc1OC	18*	-8	0	-1	5	25	2	-8	10
CC(C)c1[nH]nc2c1C1(CCN(Cc3ccccc3)CC1)C(C#N)=C(N)O2	0	12	-4	4	0	-2	nt	nt	nt
CC(C)[C@H](NC(=O)CC1CCCC1)C(=O)N1CCC[C@H]1C(=O)NCc1ccccc1	0	-3	3	nt	1	1	nt	nt	nt
CC1(C)Cc2cccc(OC(=O)NCCc3ccc(F)cc3)c2O1	15*	-1	-2	3	0	0	1	-5	-11
O=C(Nc1nc2ncccn2c1-c1ccc(F)cc1)c1ccccc1	0	2	3	nt	1	4	nt	nt	nt
CC(C)c1[nH]nc2c1C(c1cccc(C(F)(F)F)c1)NC2=O (centres undefined)	-3	3	-1	nt	8	0	nt	nt	nt
COC(=O)[C@H]1C[C@@]2(n3ccc4ccccc43)c3ccccc3N(S(=O)(=O)c3ccccc3)[C@H]2N1	5	-1	0	nt	-6	4	nt	nt	nt
S=C(Nc1ccc2nsnc2c1)N1CCCCC1	17*	3	6	-29	-5	0	1	-2	5
COc1cc(OC)cc(-c2csc(N3CCC(C(N)=O)CC3)n2)c1	-1	-3	-1	nt	-5	nt	nt	nt	nt
O=C1NCCN1CCN1CCC(c2cn(-c3ccc(F)cc3)c3ccc(Cl)cc23)CC1	2	-6	1	nt	-5	1	nt	nt	nt
CCc1ccc(Nc2nnc(SCC(=O)NC(=O)c3cccn3C)s2)cc1	-4	0	3	1	-1	8	nt	nt	nt
COc1ccc(NC(=O)N(CCc2c(C)[nH]c3ccccc23)Cc2cccs2)cc1OC	-2	4	3	nt	2	4	nt	nt	nt
O=C(OCc1cn(Cc2ccc(F)c(F)c2)nn1)N1CCCC1	0	-3	-1	nt	-7	0	nt	nt	nt
CCc1nnc(N/N=C/c2ccccc2F)n1N	58*	3	8	-45	1	-2	0	2	0
Cc1ccc(NC(=S)Nc2ccc(-c3nnc4n3CCCCC4)cc2)cc1C	-3	-8	-2	nt	-3	-1	nt	nt	nt
Cc1cccc(CNc2ncnc3ccc(-c4ccc5c(c4)OCO5)cc23)c1	15*	0	-6	-11	-6	7	0	0	-10
SMILES	LEDGF integ inh	PRMT1 FP inh	UHRF1 MBD2 ctr	ABHD5-PLIN5 inh	MBD2 inh	rCAG RNA binder	IN multimer up	TRFRET interf	IN-LEDGF confirm
CCOC(=O)[C@]12CCCC=C1N(Cc1ccccc1)C(=O)[C@H](CC(=O)N1CCCCCC1)C2	23*	2	2	2	0	-2	2	-12	-10
Cc1ccc(NC2=C(N3CCCCC3)C(=O)c3ccccc3C2=O)cc1	17*	7	14	-27	-2	4	1	-4	38*
CCCCNC(=O)C1c2ccccc2OCC(=O)N1Cc1ccccn1 (centres undefined)	30*	-4	0	-3	2	4	-3	14	3
O=C(C[n+]1cccc(CNC(=O)c2ccc(OC(F)F)cc2)c1)Nc1ccc(F)cc1	-5	4	3	11	7	12	nt	nt	nt
O=C(CN(C(=O)c1csnn1)c1ccc2c(c1)OCCO2)NCc1ccccc1	26*	1	-1	11	-1	2	-2	9	-2
O=c1cc(-c2ccc(O)cc2)oc2c(C3O[C@H](CO)[C@@H](O)[C@H](O)[C@H]3O)c(O)cc(O)c12 (some centres undefined)	2	3	-9	4	1	2	nt	nt	nt
COc1ccc2c(c1)CN1C(=O)N(Cc3ccc(F)cc3)S(=O)(=O)CC21 (centres undefined)	0	-4	-1	nt	-1	3	nt	nt	nt
O=C(O)c1cccc(NC(=S)NC(=O)c2ccc(-c3ccccc3)cc2)c1	2	-4	3	-2	4	6	nt	nt	nt
CN(C1=C(N2CCCCC2)C(=O)c2ccccc2C1=O)c1ccccc1	16*	3	5	-11	9	-3	2	-11	3
CCn1c(SCC(=O)OCc2ccccc2)nnc1-c1ccco1	19*	3	3	9	1	-5	0	-2	-10
